The list is not random: actives were taken first. Their share in the collection is about 9%.
HPGD inh: HPGD (human) dehydrogenase inhibition. P15428. purified HPGD, NADH fluorescence kinetic, PGE2 substrate. Potency, µM, without a hit: at the top dose activity change, negative = inhibition, most hits filed as inhibitors. 4.3% of 150,000 active; active = well fitted inhibition curve with a large enough effect, not every such curve was filed as active; inconclusive = small, poorly fitted or top-dose-only effect, or another doubt; inactive = no such curve, though single readings can be large or run the other way; also: % is scaled to controls: 0 for no effect and ±100 for the full control effect
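NADH formation kinetics: reaction with 30 uM PGE2 and 1 mM NAD+ (final), 20 nM enzyme, Tris-HCl pH 8 with Tween 20, after 15 min compound preincubation at room temperature. Fluorescence change, last versus first of five reads.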
Luc counter: counter-screen: inhibitors of Kinase-Glo firefly luciferase | Potency, µM (doses to about 38.3 µM), for the others: at the highest dose activity change, negative = inhibition, usual class: inhibitors | 0.28% of 200,000 active | Kinase-Glo luciferase, ATP luminescence, 8 min | Q27757; also: % is scaled to controls: 0 for no effect and ±100 for the full control effect; nearly all actives have a fitted effect of over 60% in size
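Inhibition of Kinase-Glo luciferase light generation was assessed at 10 uM ATP in pH 7.2 imidazole buffer, with luminescence measured after eight minutes at ambient temperature.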
HTT ATP protect: cytoprotection in Huntington HTT-Q103 PC12 cell model; 0.14% of 230,000 active; PC12 HTT-Q103 induced, cytoprotection, ATP luminescence, 40 h; Potency, µM (highest dose often 56.4 µM), without a hit: cytoprotection (ATP increase), hits mostly activators; also: % of control where 0% means no effect; nearly all actives have a fitted effect of over 45% in size
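PC12 cells stably carrying ecdysone-inducible Htt exon 1 (Q103)–GFP were induced with 100 nM tebufenozide (final) alongside library compounds in a dose series. Cytoprotection was scored as retained ATP by ATPlite luminescence.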
HTT aggregate: inhibitors of mutant huntingtin aggregate formation in PC12 cells | PC12 HttQ103-GFP aggregates, Acumen cytometry, 40 h | Potency, µM (doses to about 46.1 µM), inactives show top-dose activity change, negative = inhibition, usual class: inhibitors | 1.1% of 220,000 active; also: % is scaled to controls: 0 for no effect and ±100 for the full control effect; nearly all actives have a fitted effect of over 60% in size
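Quantitative HTS on tebufenozide-induced (100 nM) PC12 cells stably expressing polyQ103 Huntingtin exon 1–GFP. Reduction of bright GFP aggregates, detected by laser scanning cytometry after lysis, identified actives across the titration.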
ALDH1A1 block: inhibitors of human aldehyde dehydrogenase 1A1 | Potency, µM (highest dose often 75.3 µM), for inactives: at the top dose activity, negative = inhibition, usual class: inhibitors | 7.3% of 220,000 active | AID 1030 | Purified ALDH1A1, NADH fluorescence, propionaldehyde substrate | P00352; active = well fitted inhibition curve with a large enough effect, not every such curve was filed as active; inconclusive = small, poorly fitted or top-dose-only effect, or another doubt; inactive = no such curve, though single readings can be large or run the other way;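 also: plate controls were no enzyme wells and a reference inhibitor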
Target sequence (P00352 whole entry, looked up): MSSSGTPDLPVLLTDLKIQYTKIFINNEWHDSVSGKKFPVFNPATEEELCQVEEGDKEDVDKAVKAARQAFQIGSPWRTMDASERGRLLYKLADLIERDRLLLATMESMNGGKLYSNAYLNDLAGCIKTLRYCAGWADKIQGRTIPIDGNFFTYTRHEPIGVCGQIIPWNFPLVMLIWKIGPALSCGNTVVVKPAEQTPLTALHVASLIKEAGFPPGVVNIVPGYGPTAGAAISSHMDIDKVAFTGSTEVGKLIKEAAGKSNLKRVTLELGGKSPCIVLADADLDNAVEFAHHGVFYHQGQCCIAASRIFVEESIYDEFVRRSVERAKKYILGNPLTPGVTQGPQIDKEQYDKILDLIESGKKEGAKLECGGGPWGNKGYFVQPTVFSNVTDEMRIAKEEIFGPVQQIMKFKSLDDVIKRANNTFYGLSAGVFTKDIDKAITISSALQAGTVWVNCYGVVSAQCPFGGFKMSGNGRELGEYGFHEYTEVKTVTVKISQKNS
Lamin A splicing: modulators of lamin A splicing. HeLa LMNA splicing GFP/RFP minigene ratio, 48 h. Potency, µM (top dose mostly 46.1 µM), without a hit: at the highest dose ratio change, negative = inhibition, usual class: inhibitors. 0.01% of 200,000 active. AID 1487; active = well fitted inhibition curve with a large enough effect in the signal ratio, with a control signal flat, not every such curve was filed as active; inconclusive = small, poorly fitted or top-dose-only effect, or effect the other way, or a change in a side signal; the % refers to the signal ratio; also: % is scaled to controls: 0 for no effect and ±100 for the full control effect
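Read-out is the ratio of GFP to DsRed2 object intensity, acquired by 488 nm laser-scanning cytometry on HeLa lamin A-EGFP minigene reporter cells. Compound incubation 48 hrs at 37 °C in Opti-MEM with 2% FBS; DMSO 0.5% final.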
An asterisk follows results filed as active; ? = inconclusive; nt = not tested or not shown; [ ] = another dose, or the depositor's remark. Unless noted, calls follow the shape of the dose curve; as a rule, active = well fitted curve in the direction sought with a large enough effect; inconclusive = small, poorly fitted or top-dose-only effect, or another doubt; inactive = no such curve, though single readings can be large; an effect the other way counts as inactive or inconclusive. Potency is read from the fitted curve at half-maximal effect.

SMILES	HPGD inh	Luc counter	HTT ATP protect	HTT aggregate	ALDH1A1 block	Lamin A splicing
CCOC(=O)c1c(NC(=O)Cc2cccs2)sc(C)c1C	?	-8%	-16%	4%	13µM*	0%
Cc1cc(N/N=C/c2ccc(O)cc2)nc(NS(=O)(=O)c2ccccc2)n1	-29%	4%	12%[10 µM]	-19%	?	?
C=CCSc1nnc(NC(=O)c2ccc(S(=O)(=O)NCC3CCCO3)cc2)s1 (configuration not stated)	18µM*	5%	-17%	0%	?	?
O=C(NCc1ccco1)c1ccc(Br)s1	16µM*	-5%	-12%	-11%	?	6%
Cc1ccc(S(=O)(=O)Cc2ccc(C(=O)O)o2)cc1	-23%	22%	-4%	24%	8.9µM*	-3%
COc1ccc(Cn2c(-c3ccc(C)cc3)nc3c(c(=O)c4ccccc4n3C)c2=O)cc1	-12%	-1%	nt	36%	?	?
CCOC(=O)c1c(NC(NC(C)=O)C(Cl)(Cl)Cl)sc(C(C)=O)c1C (configuration not stated)	-20%	-2%	-46%	?	?	1%
C=CCSc1nc2c(c(=O)[nH]c(=O)n2C)n1C/C=C(/C)Cl	-25%	-2%	-53%	-16%	?	5%
Cc1nc2c(C)cccc2c(SC(=N)N)c1CC=C(Cl)Cl	nt	nt	9%[10 µM]	-6%[9.22 µM]	nt	nt
CCc1nnc(NC(=O)CSc2nc(-c3ccc(F)cc3)cc(-c3ccccc3)c2C#N)s1	nt	nt	-5%[10 µM]	-18%	10µM*	-16%
COc1ccc(S(=O)(=O)Cc2ccc(C(=O)N3CCN(c4ccc(Cl)cc4)CC3)o2)cc1	-6%	-1%	-4%	?	7%	-3%
O=C(COC(=O)Cc1ccccc1F)Nc1ccc(Cl)cn1	nt	0%	-19%	-4%	13µM*	?
COc1ccccc1Nc1nc(-c2sc(NC(=O)c3ccccc3)nc2C)cs1	?	-18%	21%	6%	13µM*	5%
Cc1ccc(S(=O)(=O)Nc2ccc(Br)cc2/C=N/n2cnnc2)cc1	-3%	0%	-26%	2.2µM*	28µM*	-24%
Nn1c(SCc2c(F)cccc2F)nnc1-c1ccccn1	nt	nt	0%[10 µM]	-5%[9.22 µM]	nt	nt
COC(=O)c1cc(NC(=O)CSc2nnc(CN3CCOCC3)n2C)ccc1Cl	-5%	4%	-11%[0.074 µM]	-10%	?	-20%
O=C(NCC1CCCO1)c1cccc(Br)c1 (configuration not stated)	25µM*	3%	0%	-4%	7%	-1%
C/C(=N\NC(=O)c1cccnc1)c1c(O)cc(C)oc1=O	-18%	-6%	12%[10 µM]	-1%	25µM*	1%
CCC(=O)OCCNc1cc(Sc2nccn2C)c2nonc2c1[N+](=O)[O-]	?	4%	-96%[10 µM]	7.1µM*	-10%	?
O=C(CCSc1ccccc1)Nc1nc2c(s1)COc1ccccc1-2	-26%	-1%	5%[10 µM]	-1%	14µM*	20%
CCN(CC)c1ccc(/C=C2/C(=O)c3ccc(C(=O)O)cc3C2=O)cc1	11µM*	-11%	11%[10 µM]	1%	8.9µM*	-11%
S=C(Nc1ccc(Cl)cc1Cl)NC1CCN(Cc2ccccc2)CC1	-4%	-1%	25%[10 µM]	5%	8.9µM*	?
Cc1cc(C(=O)NCC(=O)OCC(=O)Nc2ccc(OC(F)F)cc2)ccc1[N+](=O)[O-]	-27%	1%	25%[10 µM]	6%	3.2µM*	10%
O=C(NC(=S)N1CCCc2ccccc21)c1ccco1	nt	3%	-33%	1%[9.22 µM]	?	-13%[46 µM]
O=C(Nc1cccc(-n2cnnn2)c1)c1ccco1	-24%	1%	10%[10 µM]	8%	40µM*	5%
COC(=O)c1sccc1NC(=S)Nc1ccc(F)cc1F	nt	3%	33%[10 µM]	23%[9.22 µM]	-9%	12%[46 µM]
CCCCCCCCCCCCCCCC[N+](C)(C)CC	nt	nt	-98%	14µM*	nt	nt
